# Results as given in PubChem BioAssay (EPA / NIEHS).
# Activity calls are given as the source filed them. Rule for the calls: active = hit-call score of the fitted dose curve at least 0.9, where 1 is the maximum; inactive = score below 0.9.
# Legend:
# [1] = APR_HepG2_P-H2AX_72hr: Apredica 72-hour HepG2 Assay for H2AX Phosphorylation (AID 2282916); conditions: imaging, actives raise or lower the signal;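 note: phospho-histone H2A.x immunostain intensity per cell marking DNA damage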
# Method in brief: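 Following 72 hr treatment with 0.39–200 uM compound, HepG2 cells were formaldehyde-fixed, permeabilized and stained for phospho-H2A.x; signal was measured by high-content imaging and fitted bidirectionally against DMSO controls.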
# [2] = APR_HepG2_MitoMembPot_72hr: Apredica 72-hour HepG2 Assay for Mitochondrial Membrane Potential (AID 2282917); conditions: imaging, actives raise or lower the signal
# Method in brief: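 Membrane potential read by MitoTracker Red CMXRos (250 nM, 30 min, pre-fixation) fluorescence imaging of HepG2 after 72 hr exposure. Ten concentrations, 0.39–200 uM, duplicate wells, 0.5% DMSO; fitted in both directions against DMSO baseline.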
# [3] = APR_HepG2_MitoticArrest_72hr: Apredica 72-hour HepG2 Assay for Mitotic Arrest (AID 2282918); conditions: high-content imaging, actives raise or lower the signal
# Method in brief: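 High-content imaging of fixed human HepG2 cells after 72 h compound exposure (0.39–200 uM, duplicates, 0.5% DMSO); mitotic arrest scored from phospho-histone H3 and nuclear Hoechst staining relative to DMSO.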
# [4] = APR_HepG2_P-H2AX_24hr: Apredica 24-hour HepG2 Assay for H2AX Phosphorylation (AID 2282920); conditions: high-content imaging, actives raise or lower the signal
# Method in brief: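 High-content imaging of phospho-histone H2A.x immunofluorescence, nuclei counterstained with Hoechst 33342, in fixed HepG2 cells. Compounds ran 0.39–200 uM in duplicate for 24 h, final DMSO 0.5%. Signal change fitted both directions against DMSO.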
# [5] = APR_HepG2_StressKinase_72hr: Apredica 72-hour HepG2 Assay for Stress Kinase (AID 2282921); conditions: HepG2 stress kinase (phospho-c-Jun) imaging, actives raise or lower the signal
# Method in brief: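 Fluorescence intensity of Cy3-tagged anti-phospho-c-Jun antibody, quantified per cell from Hoechst-defined nuclei across six images per well, served as the read-out following 72 h exposure (0.39–200 uM, 0.5% v/v DMSO).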
# [6] = APR_HepG2_StressKinase_24hr: Apredica 24-hour HepG2 Assay for Stress Kinase (AID 2282922); conditions: HepG2 stress kinase (phospho-c-Jun) imaging, actives raise or lower the signal
# Method in brief: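 HepG2, 24 hr dosing, 0.39–200 uM in duplicate, 0.5% DMSO; formaldehyde fix (3.7%), 0.5% Triton X-100; anti-phospho-c-Jun + Cy3 secondary, Hoechst counterstain; ArrayScan imaging; bidirectional curve fit vs DMSO baseline.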
# [7] = APR_HepG2_NuclearSize_72hr: Apredica 72-hour HepG2 Assay for Nuclear Size (AID 2282925); conditions: high-content imaging, actives raise or lower the signal
# Method in brief: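 HepG2; cpd 0.39–200 uM, 10 conc, duplicate; 72 h; DMSO 0.5% v/v; fix 3.7% formaldehyde 30 min RT; Triton permeabilization; Hoechst 2 ug/mL; HCS imaging 20x; nuclear diameter; gain/loss fit vs DMSO.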
# [8] = ATG_CRE_CIS: Attagene CIS-FACTORIAL HepG2 Assay for human cAMP Responsive Element (CRE) binding protein 3 (AID 2282926); conditions: HepG2 CRE cis-reporter, Attagene multiplexed mRNA; actives raise or lower the signal
# Method in brief: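 Multiplexed transcription-unit reporters transfected into HepG2; 24 h dosing; RT-PCR/capillary electrophoresis fluorescence read-out; bidirectional fit vs DMSO.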
# [9] = target: CCAAT/enhancer-binding protein beta (Homo sapiens) (UniProt P17676); assay: ATG_C_EBP_CIS: Attagene CIS-FACTORIAL HepG2 Assay for human CCAAT/Enhancer Binding Protein (C/EBP) beta (AID 2282927); conditions: HepG2 Attagene cis-factorial transcription factor reporter; actives raise or lower the signal
# Method in brief: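 Changes in reporter mRNA, rather than exogenous chimeric receptor activity, reflect native C/EBP signalling in transfected HepG2 cells dosed for 24 h; transcripts are detected by RT-PCR and capillary electrophoresis.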
# [10] = ATG_DR4_LXR_CIS: Attagene CIS-FACTORIAL HepG2 Assay for human Liver X Receptor (LXR), DR4 submotif (AID 2282929); conditions: HepG2 Attagene DR4 cis-reporter, mRNA transcription; actives raise or lower the signal
# Method in brief: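 The endpoint is DR4-element-driven reporter transcripts after 24 h chemical exposure of transfected HepG2 cells. These were measured via RT-PCR and capillary electrophoresis, and gain or loss of signal was fitted relative to DMSO controls.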
# [11] = target: Aryl hydrocarbon receptor (Homo sapiens) (UniProt P35869); assay: ATG_Ahr_CIS: Attagene CIS-FACTORIAL HepG2 Assay for human Aryl Hydrocarbon Receptor (Ahr) (AID 2282930); conditions: HepG2 AhR cis-factorial reporter transcription; actives raise or lower the signal
# Method in brief: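 HepG2, transient MRTU (cis) transfection, 24 h exposure. RNA → cDNA → PCR → 6-FAM primer extension → HpaI 2 h 37 C → CE. Fit: bidirectional, DMSO baseline.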
# [12] = ATG_AP_1_CIS: Attagene CIS-FACTORIAL HepG2 Assay for human Activator Protein 1 (AP-1) (AID 2282931); conditions: HepG2 Attagene cis-factorial AP-1 reporter mRNA; actives raise or lower the signal
# Method in brief: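 Readout is reporter transcript level from endogenous transcription factor activity, quantified by RT-PCR with fluorescent primer extension and capillary electrophoresis. Transiently transfected HepG2 cells, 24 h exposure. Curves fitted both directions versus DMSO.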
# [13] = ATG_AP_2_CIS: Attagene CIS-FACTORIAL HepG2 Assay for human Activator Protein 2 (AP-2) (AID 2282932); conditions: HepG2 AP-2 cis-reporter, Attagene transcription factor profiling; actives raise or lower the signal
# Method in brief: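 Step one: transient transfection of HepG2 with reporter transcription units. Step two: 24 h chemical exposure. Step three: RNA extraction, RT-PCR, labelled fragment analysis by capillary electrophoresis; DMSO serves as baseline.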
# [14] = ATG_BRE_CIS: Attagene CIS-FACTORIAL HepG2 Assay for human Bone Morphogenetic Protein (BMP) Response Element (BRE) (AID 2282933); conditions: HepG2 BMP response element reporter, Attagene transcription factor profiling; actives raise or lower the signal
# Method in brief: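 Endogenous transcription factor activity at a BMP response element was monitored in transfected HepG2 cells 24 h after dosing. Fluorescent RT-PCR products were resolved by capillary electrophoresis, and activity was fitted in both directions versus DMSO.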
# [15] = target: Retinoic acid receptor alpha (Homo sapiens) (UniProt P10276); assay: ATG_DR5_RAR_CIS: Attagene CIS-FACTORIAL HepG2 Assay for human Retinoic Acid Receptor Alpha (RARE), DR5 submotif (AID 2282934); conditions: HepG2 Attagene cis-factorial RARE DR5 reporter, mRNA; actives raise or lower the signal;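 for AC50: reporter responds to endogenous RAR alpha beta and gamma in HepG2 not RARA alone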
# Method in brief: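 HepG2, transient cis-reporter transfection, 24 h exposure. mRNA readout: RT-PCR, FAM label, HpaI cut, capillary electrophoresis. DMSO baseline, gain/loss fitting.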
# [16] = APR_HepG2_p53Act_72hr: Apredica 72-hour HepG2 Assay for p53 Activation (AID 2282923); conditions: high-content imaging, actives raise or lower the signal;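 note: average cellular p53 protein immunofluorescence intensity in HepG2 cells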
# Method in brief: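 HepG2 monolayers receive test compounds in duplicate at ten concentrations (0.39 through 200 uM) for 72 hr. They are then formaldehyde-fixed, antibody-labelled for p53, Hoechst-stained and imaged, with activity fitted bidirectionally versus DMSO.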
# [17] = APR_HepG2_MitoMass_72hr: Apredica 72-hour HepG2 Assay for Mitochondrial Mass (AID 2282924); conditions: high-content imaging, actives raise or lower the signal;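 note: MitoTracker Red CMXRos stain intensity per cell imaged as mitochondrial mass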
# Method in brief: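 HepG2, 72 hr cmpd, 10 conc 0.39–200 uM in dup, DMSO 0.5% v/v. MitoTracker Red CMXRos 250 nM 30 min pre-fix; formaldehyde 3.7% fix 30 min RT. HCS imaging, gain/loss fit vs DMSO.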
# [18] = ATG_CMV_CIS: Attagene CIS-FACTORIAL HepG2 Assay for human CMV (Internal Marker) (AID 2282928); conditions: HepG2 CMV promoter reporter, transcription factor profiling; actives raise or lower the signal;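 note: endpoint acts as a background internal control marker rather than a target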
# Method in brief: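 Endogenous transcription factor activity read in HepG2 via transfected cis-promoter reporter units. After 24 h dosing, reporter mRNA measured by RT-PCR/capillary electrophoresis; gain or loss of signal fit relative to DMSO.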
# [19] = target: Transcription factor E2F1 (Homo sapiens) (UniProt Q01094); assay: ATG_E2F_CIS: Attagene CIS-FACTORIAL HepG2 Assay for human E2F Transcription Factor 1 (AID 2282935); conditions: HepG2 Attagene cis-reporter, E2F reporter RNA transcripts; actives raise or lower the signal
# Method in brief: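 Total RNA from 24 h-treated, reporter-transfected HepG2 cells undergoes DNase I treatment, oligo(dT) reverse transcription, PCR and 6-FAM primer extension before capillary electrophoresis.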
# Sequence of Retinoic acid receptor alpha (Homo sapiens) (P10276 whole entry, looked up): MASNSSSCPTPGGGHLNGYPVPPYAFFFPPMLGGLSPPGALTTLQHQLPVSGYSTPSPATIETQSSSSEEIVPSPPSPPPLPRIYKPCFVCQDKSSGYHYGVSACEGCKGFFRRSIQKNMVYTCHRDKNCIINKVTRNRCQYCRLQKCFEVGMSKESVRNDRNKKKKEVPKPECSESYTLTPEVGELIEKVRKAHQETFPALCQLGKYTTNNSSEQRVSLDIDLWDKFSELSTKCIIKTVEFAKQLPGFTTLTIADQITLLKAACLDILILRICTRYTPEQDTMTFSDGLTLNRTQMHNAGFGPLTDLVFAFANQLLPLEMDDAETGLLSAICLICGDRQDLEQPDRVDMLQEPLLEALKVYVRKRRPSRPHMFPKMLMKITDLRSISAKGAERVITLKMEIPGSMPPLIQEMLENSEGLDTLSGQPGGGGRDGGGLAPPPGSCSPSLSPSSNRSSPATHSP
# Sequence of Aryl hydrocarbon receptor (Homo sapiens) (P35869 whole entry, looked up): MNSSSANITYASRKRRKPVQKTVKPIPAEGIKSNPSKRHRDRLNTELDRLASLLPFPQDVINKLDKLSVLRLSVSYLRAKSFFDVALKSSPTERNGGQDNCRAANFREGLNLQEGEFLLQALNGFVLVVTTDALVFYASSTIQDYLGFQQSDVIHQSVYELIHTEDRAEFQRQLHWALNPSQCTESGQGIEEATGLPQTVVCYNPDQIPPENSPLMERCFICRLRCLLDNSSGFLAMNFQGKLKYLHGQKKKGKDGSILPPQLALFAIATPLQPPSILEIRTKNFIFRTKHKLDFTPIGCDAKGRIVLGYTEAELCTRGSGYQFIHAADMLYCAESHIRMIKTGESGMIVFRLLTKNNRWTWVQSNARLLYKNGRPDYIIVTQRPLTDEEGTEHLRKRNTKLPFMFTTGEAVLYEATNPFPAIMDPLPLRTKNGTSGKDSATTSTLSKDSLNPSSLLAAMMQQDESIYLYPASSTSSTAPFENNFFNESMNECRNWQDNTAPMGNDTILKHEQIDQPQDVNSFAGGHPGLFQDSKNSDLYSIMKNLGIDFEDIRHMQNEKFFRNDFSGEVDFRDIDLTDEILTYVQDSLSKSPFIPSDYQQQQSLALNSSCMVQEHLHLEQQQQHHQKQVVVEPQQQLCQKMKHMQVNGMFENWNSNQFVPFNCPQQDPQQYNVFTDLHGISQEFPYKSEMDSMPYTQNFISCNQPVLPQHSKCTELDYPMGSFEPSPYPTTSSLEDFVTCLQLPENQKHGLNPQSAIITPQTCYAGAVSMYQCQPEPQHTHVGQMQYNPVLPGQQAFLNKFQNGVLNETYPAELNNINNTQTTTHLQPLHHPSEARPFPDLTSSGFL
# Sequence of CCAAT/enhancer-binding protein beta (Homo sapiens) (P17676 whole entry, looked up): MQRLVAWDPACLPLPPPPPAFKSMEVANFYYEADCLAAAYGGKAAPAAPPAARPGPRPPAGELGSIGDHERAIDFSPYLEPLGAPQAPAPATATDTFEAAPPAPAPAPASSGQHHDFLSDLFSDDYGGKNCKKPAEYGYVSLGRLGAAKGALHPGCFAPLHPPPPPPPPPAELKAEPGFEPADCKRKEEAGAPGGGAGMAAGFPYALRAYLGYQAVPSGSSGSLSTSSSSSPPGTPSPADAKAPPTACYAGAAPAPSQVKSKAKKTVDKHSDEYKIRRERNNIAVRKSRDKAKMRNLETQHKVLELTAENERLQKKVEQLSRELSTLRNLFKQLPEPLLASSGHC
# Sequence of Transcription factor E2F1 (Homo sapiens) (Q01094 whole entry, looked up): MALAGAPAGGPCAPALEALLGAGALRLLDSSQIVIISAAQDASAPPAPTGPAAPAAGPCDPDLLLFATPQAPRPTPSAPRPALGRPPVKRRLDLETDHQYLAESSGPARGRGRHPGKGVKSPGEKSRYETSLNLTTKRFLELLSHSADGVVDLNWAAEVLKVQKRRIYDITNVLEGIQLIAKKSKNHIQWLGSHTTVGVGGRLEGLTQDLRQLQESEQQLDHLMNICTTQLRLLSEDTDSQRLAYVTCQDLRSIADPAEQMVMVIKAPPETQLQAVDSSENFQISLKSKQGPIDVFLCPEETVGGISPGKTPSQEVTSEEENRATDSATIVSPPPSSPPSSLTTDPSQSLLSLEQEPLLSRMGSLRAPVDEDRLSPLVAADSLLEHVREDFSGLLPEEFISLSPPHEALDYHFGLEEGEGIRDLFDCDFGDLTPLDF
smiles,measurement,setting,value
CCc1cccc(CC)c1N(COC)C(=O)CCl,outcome,[1],inactive
same,AC50,[2],31.1 µM (active)
same,outcome,[3],inactive
same,AC50,[4],70.7 µM (active)
same,outcome,[5],inactive
same,outcome,[6],inactive
same,outcome,[7],inactive
same,AC50,[8],3.04 µM (active)
same,AC50,[9],3.69 µM (active)
same,outcome,[10],inactive
same,outcome,[11],inactive
same,AC50,[12],6.1 µM (active)
same,outcome,[13],inactive
same,outcome,[14],inactive
same,outcome,[15],inactive
CSc1nc(NC(C)C)nc(NC(C)C)n1,outcome,[1],inactive
same,outcome,[2],inactive
same,outcome,[3],inactive
same,outcome,[4],inactive
same,outcome,[5],inactive
same,outcome,[6],inactive
same,outcome,[16],inactive
same,outcome,[7],inactive
same,outcome,[8],inactive
same,outcome,[9],inactive
same,outcome,[10],inactive
same,outcome,[11],inactive
same,outcome,[12],inactive
same,outcome,[13],inactive
same,outcome,[14],inactive
same,AC50,[15],21.9 µM (active)
FC(F)C(F)(F)OCC(Cn1cncn1)c1ccc(Cl)cc1Cl (stereo unspecified),AC50,[1],105 µM (active)
same,outcome,[2],inactive
same,AC50,[3],100 µM (active)
same,outcome,[4],inactive
same,outcome,[5],inactive
same,outcome,[6],inactive
same,AC50,[16],116 µM (active)
same,outcome,[17],inactive
same,outcome,[7],inactive
same,AC50,[8],23.2 µM (active)
same,outcome,[9],inactive
same,AC50,[10],50 µM (active)
same,AC50,[11],33.3 µM (active)
same,outcome,[12],inactive
same,outcome,[13],inactive
same,AC50,[14],58.4 µM (active)
same,AC50,[15],13 µM (active)
CCC(CC)Nc1c([N+](=O)[O-])cc(C)c(C)c1[N+](=O)[O-],outcome,[1],inactive
same,outcome,[2],inactive
same,outcome,[3],inactive
same,outcome,[4],inactive
same,outcome,[5],inactive
same,outcome,[6],inactive
same,outcome,[16],inactive
same,outcome,[7],inactive
same,outcome,[8],inactive
same,outcome,[9],inactive
same,outcome,[18],inactive
same,AC50,[10],37.9 µM (active)
same,outcome,[11],inactive
same,outcome,[12],inactive
same,outcome,[13],inactive
same,outcome,[14],inactive
COc1cccc(C(=O)NN(C(=O)c2cc(C)cc(C)c2)C(C)(C)C)c1C,outcome,[1],inactive
same,outcome,[2],inactive
same,outcome,[3],inactive
same,outcome,[4],inactive
same,outcome,[5],inactive
same,outcome,[6],inactive
same,outcome,[16],inactive
same,outcome,[17],inactive
same,outcome,[7],inactive
same,outcome,[8],inactive
same,outcome,[9],inactive
same,AC50,[10],50 µM (active)
same,outcome,[11],inactive
same,outcome,[12],inactive
same,AC50,[13],13.1 µM (active)
same,outcome,[14],inactive
same,outcome,[15],inactive
same,outcome,[19],inactive
CC[C@H](C)[C@H]1O[C@]2(C=C[C@@H]1C)C[C@@H]1C[C@@H](C/C=C(\C)[C@@H](O[C@H]3C[C@H](OC)[C@@H](O[C@H]4C[C@H](OC)[C@@H](NC)[C@H](C)O4)[C@H](C)O3)[C@@H](C)/C=C/C=C3\CO[C@@H]4[C@H](O)C(C)=C[C@@H](C(=O)O1)[C@]34O)O2,outcome,[1],inactive
same,AC50,[2],0.16 µM (active)
same,outcome,[3],inactive
same,outcome,[4],inactive
same,outcome,[5],inactive
same,outcome,[6],inactive
same,outcome,[16],inactive
same,outcome,[17],inactive
same,outcome,[7],inactive
same,outcome,[8],inactive
same,outcome,[9],inactive
same,outcome,[18],inactive
same,outcome,[10],inactive
same,outcome,[11],inactive
same,outcome,[12],inactive
same,outcome,[13],inactive
same,outcome,[14],inactive
same,outcome,[19],inactive
CCCCOC(=O)c1ccccc1C(=O)O,outcome,[1],inactive
same,outcome,[2],inactive
same,outcome,[3],inactive
same,outcome,[4],inactive
same,outcome,[5],inactive
same,outcome,[6],inactive
same,outcome,[16],inactive
same,outcome,[7],inactive
same,outcome,[8],inactive
same,outcome,[9],inactive
same,outcome,[10],inactive
same,outcome,[11],inactive
same,outcome,[12],inactive
same,outcome,[13],inactive
same,outcome,[14],inactive
same,outcome,[15],inactive
